This is part of a sample that, as a whole, favours compounds with a hit. Of some 83,000 tested, about 20% had one in any assay.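 Testing used 96-well plates and a 48-hour single-concentration exposure. Example: -40 means 40% of the starting cells died.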 Active and inactive are the calls of the source. The calls were made as follows: active = growth percent below 10; inactive = the rest.

One assay has as its system SN12C renal. The assay can be described thus: NCI-60 one-dose screen, 48 h (100 = growth as untreated, 0 = no growth, -100 = all killed). The following applies: 10 µM unless noted.
Turning to `CCN(CC)CCOc1ccc(-c2c(-c3ccccc3)c(=O)oc3ccccc23)cc1`, the growth is 80.3% (inactive). Same read-out and setting: to `COc1ccc2c(O)c(/C=C3\N=Nc4ccccc43)oc2c1C[C@@H]1CCNC[C@H]1F` belongs 67.7% (inactive); to `COc1cc(OC)cc(C2=C3CC[C@@H]4[C@H](CC[C@]5(C)C(=O)CC[C@@H]45)C3=CC3C(O)c4cccnc4N4C(=O)COC234)c1` (some centres undefined), 101% (inactive).

For `CC(=O)N1N=C(c2ccc(Nc3nc(Nc4ccc(Cl)cc4)nc(Nc4ccc(Cl)cc4)n3)cc2)CC1c1ccco1` (centres undefined), the growth is 90.3% (inactive). Still for that read-out and setting: for `CCS/C(Nc1ccccc1)=C(\C#N)C(=O)N/N=C/c1ccc(Cl)cc1Cl` the value was 34.5% (inactive); for `CCOC(=O)C(=Cc1cccc(Cl)c1)C(=O)OCC`, 33.3% (inactive); for `CN[C@]12CC3(C=CC(=O)C=C3)O[C@@]1(Cc1ccc(OC)cc1)N(C)C(=O)N2`, 4.44% (active).

The subject of another assay is UO-31 renal. The assay is described as above. The settings on record: 10 µM unless noted.
As for `Cn1cc(-c2csc(-c3ccc(Cl)cc3)n2)c2cccnc21`, the growth is -37.5% [100 µM] (active). Regarding `COc1cc(-c2nc(SCCC(C)C)nc(Nc3ccccc3Cl)c2C#N)cc(OC)c1OC`, the growth is 69.7% (inactive). Same read-out and setting: for `CCn1c(=S)[nH]c2c(=O)n(C)c(=O)n(C)c21` the value was 93.9% (inactive). Same read-out and setting: for `c1ccc(CNc2c3ccccc3nc3ccccc23)cc1` the value was 23.8% (inactive); for `COCCn1c(-c2csc(-c3cn(C)c4ccc(OC)cc34)n2)cc2cccnc21`, 54.9% (inactive). Same read-out and setting: to `CCOC(=O)CSc1ncnc2c1c(-c1ccccc1)c(-c1ccccc1)n2-c1ccc(C)cc1` belongs 73.4% (inactive).

As to `COc1cc2oc(-c3cccc(NC(=O)c4cccc(Br)c4)c3)cc(=O)c2c(OC)c1OC`, the growth is 36.8% (inactive). Still for that read-out and setting: for `Cc1ccc(Cl)cc1Nc1nc(C(F)(F)F)ccc1C(=O)N/N=C/c1cccnc1` the value was 15% (inactive). Still for that read-out and setting: to `Cn1c(=O)c2c(nc(NC3=NS(=O)(=O)c4ccccc43)n2CC(=O)N2CCc3ccccc32)n(C)c1=O` belongs 75.9% (inactive).

In the case of `Cc1cccc(Cl)c1NC(=O)c1ccc2nc(NC(=O)NCCN(C)C)sc2c1`, the growth is 90.1% (inactive). The same measure, in the same setting: for `CCOC(=O)c1c(C)nc2c(c1N)CC(=O)N2Cc1cc(F)cc(Cl)c1` the value was 84.6% (inactive). The same measure, in the same setting: for `COC(C(=O)[C@@H](O)[C@@H](C)O)[C@@H]1Cc2cc3cc(O[C@H]4C[C@@H](O[C@H]5C[C@@H](O)[C@H](O)C(C)O5)[C@H](O)C(C)O4)cc(O)c3c(O)c2C(=O)[C@H]1O[C@H]1C[C@@H](O[C@H]2C[C@@H](O[C@H]3C[C@@H](OC)[C@H](O)C(C)O3)[C@@H](O)C(C)O2)[C@H](O)C(C)O1` (some centres undefined) the value was 64.5% (inactive); for `CN([O-])c1nc(N(C)[O-])nc(N2CCOCC2)n1.CN([O-])c1nc(N(C)[OH2+])nc(N2CCOCC2)n1.[Fe+3]`, 72.3% [100 µM] (inactive). On the same count and under the same terms, for `CCOP(=O)(OCC)c1nc(-c2ccccc2)oc1NCc1cccnc1` the value was 89.7% (inactive); for `CCn1c(SCC(=O)c2ccc(Br)cc2)nnc1-c1ccncc1`, 91.4% (inactive); for `CCCCNc1ccc(C#N)c(OCCN(CC)CC)c1`, 84.6% (inactive).

As for `N#Cc1c(-c2ccc(Cl)cc2)nc(NN=Cc2cccc(O)c2)nc1N1CCOCC1`, the growth was 35.7% (inactive). Regarding `CS(=O)(=O)Nc1cc(-c2ccc3ncnc(Nc4c(Cl)ccc5c4OCO5)c3c2)cnc1Cl`, the growth is -71.4% (active).

Take `Fc1cccc(CNc2c3ccccc3nc3ccccc23)c1F`: the growth is 40.1% (inactive).

As for `COC(=O)CNC(=O)[C@H](Cc1ccccc1)NCc1ccncc1`, the growth is 91.2% (inactive). Consider `O=C(NCCCN1CCOCC1)c1cccc(N2C(=O)/C(=C/c3ccc(F)cc3)SC2=S)c1`, for which the growth is 70.7% (inactive). For `O=[N+]([O-])/C(=C/C=C/c1ccccc1)c1ccccc1`, the growth was -44.4% (active).

With `Cn1cc(-c2csc(-c3c[nH]c4ccc(Br)cc34)n2)c2cnccc21`, the growth is -96.3% (active). On to `C=C(C)[C@@H]1CC[C@]2(C(=O)N3CCN(C)CC3)CC[C@]3(C)[C@H](CC[C@@H]4[C@@]5(C)CC(=C/c6ccncc6)/C(=N/O)C(C)(C)[C@@H]5CC[C@]43C)[C@@H]12`, for which the growth is 45.5% (inactive). Same read-out and setting: to `COc1cc(N2C(=O)[C@H](O)C2c2ccc(SC)cc2)cc(OC)c1OC` (some centres undefined) belongs 43.5% (inactive); to `CCCCC(=O)c1ccco1`, 79.1% (inactive); to `C=C(C)[C@@H]1CC[C@]2(C)[C@H](CC=C3[C@@H]4[C@H](C)[C@@H](C)CC[C@]4(CO)CC[C@]32C)[C@@]1(C)CCCN`, 34.1% (inactive).

For the origin of these results see PubChem BioAssay (NCI).
